D2 ag-1: HTS Assay for Allosteric Agonists of the Human D2 Dopamine Receptor: Primary Screen for Agonists; AID 485358, 2010; D(2) dopamine receptor (Homo sapiens), P14416; activation, % at 2 µM; 340,000 tested, 0.53% active; HEK293 T-REx D2 cells, calcium flux agonist mode;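 active = activation over 3 SD above normal in the single-dose calcium agonist read, cut at about 30% in these data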
Target sequence (P14416 whole entry, looked up): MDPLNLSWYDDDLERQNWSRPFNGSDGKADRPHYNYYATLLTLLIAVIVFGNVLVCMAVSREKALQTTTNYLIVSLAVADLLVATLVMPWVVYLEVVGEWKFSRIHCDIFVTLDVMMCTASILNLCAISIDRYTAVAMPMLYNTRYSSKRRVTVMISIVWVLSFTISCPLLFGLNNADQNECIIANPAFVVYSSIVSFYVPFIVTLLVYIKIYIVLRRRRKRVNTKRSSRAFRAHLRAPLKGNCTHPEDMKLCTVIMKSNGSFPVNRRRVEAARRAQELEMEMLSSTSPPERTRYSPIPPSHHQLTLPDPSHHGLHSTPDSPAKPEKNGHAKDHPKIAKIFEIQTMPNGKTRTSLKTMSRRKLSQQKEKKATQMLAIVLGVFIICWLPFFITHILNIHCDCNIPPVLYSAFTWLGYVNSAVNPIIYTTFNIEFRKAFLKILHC
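Tetracycline-induced HEK293 T-REx cells with force-coupled D2 receptor, plated overnight at 30 C, loaded with no-wash calcium dye. After a 10 s baseline, compound was pin-added and calcium flux read kinetically for 180 s; calcium rises flagged agonists.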
D2 PAM-1: Beta-Arrestin HTS for Positive Allosteric Modulators of the Human D2 Dopamine Receptor: Potentiators. DiscoveRx D2 beta-arrestin cells, luminescence, 90 min; 100% = 57 uM dopamine signal. AID 624464, 2012. D(2) dopamine receptor (Homo sapiens), P14416. 360,000 tested, 0.23% active. potentiation, % (concentration not given with the values); in the data active = potentiation above about 50%
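PathHunter beta-arrestin assay in DiscoveRx D2 cells. Compounds were added with an EC20 of dopamine (50 nM final) for 90 min at 37 deg C. Luminescence was read 1 h after detection reagent, with 57 uM dopamine as the EC100 control.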
D2 antag: HTS Assay for Allosteric Antagonists of the Human D2 Dopamine Receptor: Primary Screen for Antagonists; D(2) dopamine receptor (Homo sapiens), P14416; HEK293 TREx D2 cells, calcium flux, dopamine EC80; inhibition, % at 10 µM; 340,000 tested, 2% active; AID 485344, 2010; in the data active = inhibition above about 30%; inactive = below that, where a call was filed
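Tetracycline-induced HEK293 TREx cells expressing D2 receptor forced-coupled to calcium signalling, loaded with no-wash calcium dye. Compounds added and calcium flux read 180 s, then dopamine added at EC80 and read a further 180 s.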
D2 ag-2: Beta-Arrestin HTS for Positive Allosteric Modulators of the Human D2 Dopamine Receptor: Agonists; DiscoveRx PathHunter D2 beta-arrestin, luminescence, 90 min; 100% = 57 uM dopamine signal; activation, % (concentration not given with the values); 360,000 tested, 0.084% active; in the data active = activation above about 40%
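Agonist mode: compounds alone added to overnight-plated D2 PathHunter cells for 90 min at 37 C, with 57 uM final dopamine (EC100) defining full response. Beta-arrestin recruitment detected by chemiluminescent reagent, read after 1 h at ambient temperature.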
D2 PAM-2: HTS Assay for Positive Allosteric Modulators of the Human D2 Dopamine Receptor: Primary Screen for Potentiators; HEK293 T-REx D2, calcium flux, EC20 dopamine potentiation; potentiation, % at 10 µM; 340,000 tested, 0.34% active; AID 485347, 2010;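 active = potentiation over 3 SD above the plate norm, cut at about 30% in these data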
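Cells plated with tetracycline inducer and held overnight at 30 C; calcium dye loaded 30–90 min at room temperature; baseline taken, compound added and read 180 s; EC20 dopamine then added and read 180 s.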
Numbers stand for hits; 0 = inactive; - = not tested or not shown. Sampled rows, rich in hits. Any-hit rate of the full collection: about 2.4%.

SMILES | D2 ag-1 | D2 PAM-1 | D2 antag | D2 ag-2 | D2 PAM-2
Cc1ccc(CN2CCN(CC(=O)NCc3ccccc3Cl)C2=O)cc1 | 0 | - | - | - | 0
COc1c(Br)cc(Br)cc1/C=N/NC(=O)c1ccncc1 | 0 | 0 | 93 | 0 | 0
O=C(NC1CCN(S(=O)(=O)c2ccc(F)cc2)CC1)c1ccco1 | 0 | 0 | 0 | 0 | 0
COc1ccc(C2C(C(=O)c3cccs3)=C(O)C(=O)N2c2cccc(C)n2)cc1 (centres undefined) | 0 | 0 | 0 | 0 | 0
Cc1cccc(N2CCN(c3cc(C)nc4c(-c5ccc(Cl)cc5)c(C)nn34)CC2C)c1 (centres undefined) | 0 | - | - | - | 0
CCOC(=O)C(C)(C)Sc1nc2c(cnn2-c2ccc(C)cc2)c(=O)[nH]1 | 0 | 0 | 48 | 0 | 0
CC(C)N(C(=O)Cn1cc(S(=O)(=O)Cc2ccc(Br)cc2)c2ccccc21)C(C)C | 0 | - | - | - | 0
OCCSc1ncnc2c1oc1ccccc12 | 0 | 0 | 0 | 0 | 0
O=C(COc1ccccc1Cl)Nc1ccccc1C(=O)Nc1cccc(C(=O)O)c1 | 0 | 0 | 30.6 | 0 | 0
N/C(=N\OC(=O)c1cccc(Br)c1)c1ccc(Br)cc1 | 0 | 100 | 0 | 0 | 0
CCOc1ccc(NC(=O)/C(C#N)=C/c2ccc(N3CCCC3)c(C)c2)cc1 | 32 | 0 | 38 | 0 | 0
CCOc1ccc(C(=O)Nc2ccc3oc(-c4ccc5ccccc5c4)nc3c2)cc1 | 0 | - | - | - | 0
O=C(O)c1ccc(/C=N/n2cc(-c3ccccc3)[nH]c2=S)cc1 | 0 | 0 | 0 | 0 | 0
COCCCNC(=O)c1ccc(CS(=O)(=O)c2ccccc2OC)o1 | 0 | 0 | 33 | 0 | 0
COc1cccc(C(C(=O)NC2CCCCC2)N(Cc2ccco2)C(=O)c2ccccn2)c1 (centres undefined) | 0 | 0 | 34.1 | 0 | 0
Cn1c(=O)c2c(ncn2CC(N)=O)n(C)c1=O | 0 | 0 | 0 | 0 | 0
COc1ccccc1N1CCN(CCOc2c(OC)cccc2OC)CC1 | 0 | 0 | 98 | 0 | 0
COc1ccc(OC)c(S(=O)(=O)N2Cc3ccccc3CC2C(=O)Nc2ccc(C(C)=O)cc2)c1 (centres undefined) | 0 | - | - | - | 0
CCN1/C(=C/c2ccc3cc(C)ccc3[n+]2CC)Sc2cc(C)ccc21 | 0 | 0 | 34.5 | 0 | 0
CSc1ccc(/C=C/C(=O)OCC(=O)c2ccc[nH]2)cc1 | 0 | 0 | 50 | 0 | 0
COc1ccc(Cl)cc1NC(=S)NCCc1ccc(F)cc1 | 0 | 0 | 39.6 | 0 | 0
COc1ccccc1C(=O)NCC(=O)N1CC=C(c2ccccc2)CC1 | 0 | 0 | 30.2 | 0 | 0
Cc1ccc(S(=O)(=O)N/N=C\c2cccnc2)cc1 | 0 | 0 | 35.3 | 0 | 0
CCc1ccc(-n2nc(CO)c(C(=O)NCCOC)n2)cc1 | 0 | - | - | - | -
Brc1ccc(Oc2ncc(CN3CCOCC3)s2)cc1 | 0 | 0 | 0 | 0 | 0
SMILES | D2 ag-1 | D2 PAM-1 | D2 antag | D2 ag-2 | D2 PAM-2
COc1cccc(NC(=O)Cn2c(=O)n(Cc3ccc(C(=O)NCc4ccc5c(c4)OCO5)cc3)c(=O)c3ccccc32)c1 | 0 | - | - | - | 0
C=CCOc1ccc(/C=C/C(=O)OCC(=O)NC2CCCCCCC2)cc1 | 0 | 0 | 43 | 0 | 0
O=C(N/N=C/c1c(F)cccc1Cl)c1ccc(Cn2cc(Br)cn2)o1 | 0 | 0 | 0 | 0 | 0
COCCNC(=S)N/N=C(\C)c1ccc(C)c([N+](=O)[O-])c1 | 0 | 0 | 32 | 0 | 0
CCCC(C)c1nnc(NC(=O)CS(=O)(=O)Cc2ccccc2)s1 (centres undefined) | 0 | 0 | 0 | 0 | 30
COc1ccccc1-c1noc(CCCC(=O)Nc2cc(C)ccc2C)n1 | 0 | - | - | - | 0
